Here are results for 31 molecules from ChEMBL document CHEMBL4513216, “Probing the Open Global Health Chemical Diversity Library for Multistage-Active Starting Points for Next-Generation Antimalarials” (ACS Infect Dis, 2020).

Each structure is given as a SMILES string. Among all 68,000 compounds or so, about 2,700 (4%) showed an effect of 50% or more. The list comes from a sample in which strong results are over-represented; it also holds similar structures and randomly drawn compounds.

For the assay, the system named is Plasmodium berghei. Description: Screen against P. berghei liver stage (PbLuc), transformed with Luciferase, at 2uM. It counts as functional, HepG2. To be noted: tested at 2 uM.
`Cc1c(O)cccc1C(=O)N1CCCC2(C1)C(=O)N(C)c1ccccc12` (stereo unspecified): the INHIBITION is recorded as -91.67%.

Turning to `CCc1n[nH]c(C2CN(C(=O)c3ccc(Cl)cn3)CCO2)n1` (stereo unspecified), the INHIBITION turned out to be 22.69%.

In the case of `CC(C)OCCN1CCC(C(=O)c2cc(F)ccc2F)CC1`, the INHIBITION came to 50.76%.

Regarding `Cc1nc2n(n1)CC(NCC(=O)Nc1cc(C)on1)CC2` (stereo unspecified), the INHIBITION was -2.87%.

On to `Cc1cccc(NC(=O)c2[nH]nc(C(C)C)c2Br)n1`, for which the INHIBITION is reported as 80.46%.

`Cc1c(C(=O)NCCCS(C)(=O)=O)cccc1-c1ccccn1`: the INHIBITION is given as 3.63%.

Regarding `CC(C)=CCN1CCN(CCCc2ccccc2)[C@H]2CS(=O)(=O)C[C@H]21`, the INHIBITION was 7.29%.

For the molecule `Cc1ccc(CN2C[C@H](OCC3CCN(C)CC3)[C@H]3COC[C@H]32)o1`, the INHIBITION was -14.64%.

For `CC(C)n1cc(C(=O)NCCN(C)C)c2n[nH]c(=O)c-2c1`, the INHIBITION is given as 9.1%.

`CN(Cc1ccco1)[C@@H]1CN(Cc2ccc(F)cc2)C[C@@H]2CCCO[C@@H]21`: the INHIBITION turned out to be 29.73%.

In the case of `Brc1cnc(NCCCOC2CCOCC2)nc1`, the INHIBITION is given as 21%.

`CN(C)C(=O)C1CN(Cc2ccccn2)CCN(S(C)(=O)=O)C1` (stereo unspecified): the INHIBITION is recorded as 25.72%.

For the molecule `CCn1c(NCc2ccccc2)nc2c(C)nn(C)c2c1=O`, the INHIBITION was found to be -1.65%.

On to `CC(C)CN1C(=O)CC[C@H]2CN(Cc3ncc[nH]3)CC[C@H]21`, for which the INHIBITION is listed as 20.74%.

Regarding `CCn1c(C)nnc1SCCNC(=O)c1cnc(C(C)(C)C)nc1O`, the INHIBITION is 3.86%.

As to `O=C(c1ccco1)N1CCOC2(COCCN(c3ncccn3)C2)C1` (stereo unspecified), the INHIBITION was 36.06%.

For `O=C(CCN1CCCCO1)NCc1cn2c(n1)SCC2`, the INHIBITION stood at 21.36%.

On to `CC(C)NC(=O)N1CCC2(CC(=O)N(c3cccc(C#N)c3)C2)C1` (stereo unspecified), for which the INHIBITION was -8.23%.

With `COc1ccc(CN2CC[C@H](O)[C@@H]2Cc2cnn(C)c2)cc1`, the INHIBITION turned out to be -10.92%.

With `CCN(CC)CCNC(=O)CCc1c(C)nn(-c2ccc(Cl)cc2)c1C`, the INHIBITION turned out to be 36.85%.

Regarding `O=C(Cc1ccc2c(c1)OCCO2)N1CCCC(n2cncn2)C1` (stereo unspecified), the INHIBITION is -7.15%.

As for `CCN(CCO)C(=O)C1CCC(=O)N(Cc2cccc(OC)c2)C1` (stereo unspecified), the INHIBITION is on record as 53.61%.

Regarding `Cc1cc(C)c2c(N(C)CC3COCCO3)ncnc2n1` (stereo unspecified), the INHIBITION is recorded as 55.7%.

As to `CCc1nc(CCNC(=O)NC2CCSCC2)cs1`, the INHIBITION is on record as 50.32%.

For the molecule `c1cnn(CC2CCCCN2Cc2noc(C3CC3)n2)c1` (stereo unspecified), the INHIBITION was -10.47%.

Take `CCN(CC)C(=O)CN(C)CCn1nc2ccccn2c1=O`: the INHIBITION came out at 8.88%.

In the case of `CS(=O)(=O)c1nccn1Cc1ccc(F)cc1Cl`, the INHIBITION is reported as 29.43%.

For the molecule `Cc1ncccc1-c1cc2cccnc2n1CCCNC(=O)C(C)(C)C`, the INHIBITION is listed as 24.98%.

Consider `c1cc(-c2cscn2)cc(N2CCC(NCCc3cccs3)CC2)c1`, for which the INHIBITION is reported as -15.42%.

For `O=C(NC1CC1)c1cc(NC(=O)N2CCCC2)ccc1Cl`, the INHIBITION is given as 31.51%.

Regarding `Cc1nc(-c2cc(F)c3c(c2)CC(CN)O3)c[nH]1` (stereo unspecified), the INHIBITION is 33.9%.
